Experiments:
Assay in all cases: log2 ratio of Biotin-Ahx-Ub-VS probe labelling (fragment/DMSO); higher = less target engagement (more negative = stronger competition), active = hit call of the paper (q ≤ 0.05, log2 ratio ≤ -1)
Details in all cases: compound concentration: 200 uM; treatment time: 3 h
[1] = biological target: T1, USP42 (UniProt Q9H9J4)
T1 sequence (whole entry): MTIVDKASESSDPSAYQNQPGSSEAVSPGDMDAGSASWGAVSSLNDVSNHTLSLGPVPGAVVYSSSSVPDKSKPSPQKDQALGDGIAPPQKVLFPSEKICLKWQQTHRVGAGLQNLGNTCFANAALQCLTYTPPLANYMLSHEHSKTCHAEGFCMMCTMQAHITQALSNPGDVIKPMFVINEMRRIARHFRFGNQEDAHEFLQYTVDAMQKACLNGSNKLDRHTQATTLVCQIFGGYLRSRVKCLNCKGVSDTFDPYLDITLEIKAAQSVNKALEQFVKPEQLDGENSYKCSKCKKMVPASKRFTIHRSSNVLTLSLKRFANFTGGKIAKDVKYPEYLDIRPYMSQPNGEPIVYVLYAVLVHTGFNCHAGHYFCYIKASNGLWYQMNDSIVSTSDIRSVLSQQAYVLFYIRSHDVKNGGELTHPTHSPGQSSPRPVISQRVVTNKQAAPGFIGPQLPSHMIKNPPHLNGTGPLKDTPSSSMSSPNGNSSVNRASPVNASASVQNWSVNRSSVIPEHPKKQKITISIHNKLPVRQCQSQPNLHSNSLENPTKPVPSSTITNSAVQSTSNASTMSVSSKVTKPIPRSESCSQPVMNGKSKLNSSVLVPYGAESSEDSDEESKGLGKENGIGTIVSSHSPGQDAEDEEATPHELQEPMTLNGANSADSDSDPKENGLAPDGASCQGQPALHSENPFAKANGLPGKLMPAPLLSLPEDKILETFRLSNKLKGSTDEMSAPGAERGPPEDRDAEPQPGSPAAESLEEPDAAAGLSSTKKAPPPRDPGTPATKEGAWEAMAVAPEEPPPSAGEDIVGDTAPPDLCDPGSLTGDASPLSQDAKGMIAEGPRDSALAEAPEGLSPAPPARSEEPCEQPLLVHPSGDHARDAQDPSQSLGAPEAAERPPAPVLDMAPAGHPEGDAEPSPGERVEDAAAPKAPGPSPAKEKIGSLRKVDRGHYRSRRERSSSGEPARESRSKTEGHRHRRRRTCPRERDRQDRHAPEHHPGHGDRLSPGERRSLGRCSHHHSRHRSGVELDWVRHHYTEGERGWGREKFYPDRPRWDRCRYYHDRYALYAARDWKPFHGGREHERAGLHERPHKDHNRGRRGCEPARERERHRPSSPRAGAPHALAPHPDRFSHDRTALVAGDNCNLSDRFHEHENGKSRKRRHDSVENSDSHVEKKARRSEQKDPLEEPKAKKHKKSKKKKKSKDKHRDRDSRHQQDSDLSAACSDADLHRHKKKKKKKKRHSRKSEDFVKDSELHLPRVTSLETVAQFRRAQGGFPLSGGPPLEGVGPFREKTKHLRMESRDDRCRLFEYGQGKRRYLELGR
Outline: (§1)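 Labelling with Biotin-Ahx-Ub-VS (0.5 µM final, 1 h) followed a 3 h triplicate treatment of HEK293T lysate (495 µg per sample, Tris/CHAPS/IGEPAL buffer with protease inhibitors) with fragment at 200 µM or vehicle. Labelled DUBs were NeutrAvidin-enriched, digested with LysC and trypsin, and run by diaPASEF LC-MS/MS. The values, average log2 fragment/vehicle ratios by unpaired t-test, come from global-median-normalised Spectronaut label-free quantities. Proteins with ≥2 unique peptides were used.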

[2] = biological target: USP46 (UniProt P62068)
Sequence of USP46 (P62068 whole entry): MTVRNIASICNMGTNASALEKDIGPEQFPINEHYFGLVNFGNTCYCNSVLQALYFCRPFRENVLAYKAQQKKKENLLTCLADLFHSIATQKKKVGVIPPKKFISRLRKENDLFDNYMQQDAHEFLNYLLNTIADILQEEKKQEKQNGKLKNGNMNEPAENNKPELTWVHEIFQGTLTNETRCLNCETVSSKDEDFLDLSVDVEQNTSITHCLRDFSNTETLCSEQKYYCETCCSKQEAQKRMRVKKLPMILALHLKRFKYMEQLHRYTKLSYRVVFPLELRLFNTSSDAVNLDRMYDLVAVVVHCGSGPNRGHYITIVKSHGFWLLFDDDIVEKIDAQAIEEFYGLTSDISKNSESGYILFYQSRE
Outline: as §1

[3] = biological target: T2, USP47 (UniProt Q96K76)
T2 sequence (whole entry): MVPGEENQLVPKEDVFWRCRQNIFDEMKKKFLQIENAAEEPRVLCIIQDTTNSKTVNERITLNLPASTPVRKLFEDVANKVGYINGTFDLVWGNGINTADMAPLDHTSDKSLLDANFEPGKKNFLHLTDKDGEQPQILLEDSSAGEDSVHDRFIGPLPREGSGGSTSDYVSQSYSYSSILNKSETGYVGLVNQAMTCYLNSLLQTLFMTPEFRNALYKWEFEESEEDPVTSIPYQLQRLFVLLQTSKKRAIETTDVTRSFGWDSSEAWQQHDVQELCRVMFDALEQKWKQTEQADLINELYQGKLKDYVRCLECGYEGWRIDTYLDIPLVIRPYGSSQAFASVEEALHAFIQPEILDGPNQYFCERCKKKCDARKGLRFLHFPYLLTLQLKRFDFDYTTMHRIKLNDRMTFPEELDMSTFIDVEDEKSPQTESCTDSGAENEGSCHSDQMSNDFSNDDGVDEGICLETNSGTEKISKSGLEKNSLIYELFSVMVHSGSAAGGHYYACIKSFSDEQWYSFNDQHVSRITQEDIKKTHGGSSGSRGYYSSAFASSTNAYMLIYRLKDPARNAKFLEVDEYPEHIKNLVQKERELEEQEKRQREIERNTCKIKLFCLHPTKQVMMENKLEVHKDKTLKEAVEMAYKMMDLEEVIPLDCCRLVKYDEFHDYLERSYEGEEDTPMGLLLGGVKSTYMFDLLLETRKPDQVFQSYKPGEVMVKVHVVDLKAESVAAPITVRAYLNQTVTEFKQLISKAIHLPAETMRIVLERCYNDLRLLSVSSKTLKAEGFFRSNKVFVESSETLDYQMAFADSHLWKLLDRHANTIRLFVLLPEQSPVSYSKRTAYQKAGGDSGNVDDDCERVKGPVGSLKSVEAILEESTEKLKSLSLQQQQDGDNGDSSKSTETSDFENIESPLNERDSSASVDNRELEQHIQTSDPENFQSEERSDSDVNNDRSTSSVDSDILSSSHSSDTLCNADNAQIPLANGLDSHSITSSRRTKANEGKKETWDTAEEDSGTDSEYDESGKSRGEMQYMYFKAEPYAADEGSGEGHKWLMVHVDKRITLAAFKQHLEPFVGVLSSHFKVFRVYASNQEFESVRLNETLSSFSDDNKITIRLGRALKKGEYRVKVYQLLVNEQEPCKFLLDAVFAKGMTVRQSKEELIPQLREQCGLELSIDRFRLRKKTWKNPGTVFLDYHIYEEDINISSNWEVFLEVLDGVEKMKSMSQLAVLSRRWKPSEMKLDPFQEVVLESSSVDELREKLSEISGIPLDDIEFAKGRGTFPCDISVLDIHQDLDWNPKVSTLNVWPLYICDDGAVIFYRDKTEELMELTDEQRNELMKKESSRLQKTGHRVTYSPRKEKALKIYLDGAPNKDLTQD
Outline: as §1

[4] = biological target: T3, USP48 (UniProt Q86UV5)
T3 sequence (whole entry): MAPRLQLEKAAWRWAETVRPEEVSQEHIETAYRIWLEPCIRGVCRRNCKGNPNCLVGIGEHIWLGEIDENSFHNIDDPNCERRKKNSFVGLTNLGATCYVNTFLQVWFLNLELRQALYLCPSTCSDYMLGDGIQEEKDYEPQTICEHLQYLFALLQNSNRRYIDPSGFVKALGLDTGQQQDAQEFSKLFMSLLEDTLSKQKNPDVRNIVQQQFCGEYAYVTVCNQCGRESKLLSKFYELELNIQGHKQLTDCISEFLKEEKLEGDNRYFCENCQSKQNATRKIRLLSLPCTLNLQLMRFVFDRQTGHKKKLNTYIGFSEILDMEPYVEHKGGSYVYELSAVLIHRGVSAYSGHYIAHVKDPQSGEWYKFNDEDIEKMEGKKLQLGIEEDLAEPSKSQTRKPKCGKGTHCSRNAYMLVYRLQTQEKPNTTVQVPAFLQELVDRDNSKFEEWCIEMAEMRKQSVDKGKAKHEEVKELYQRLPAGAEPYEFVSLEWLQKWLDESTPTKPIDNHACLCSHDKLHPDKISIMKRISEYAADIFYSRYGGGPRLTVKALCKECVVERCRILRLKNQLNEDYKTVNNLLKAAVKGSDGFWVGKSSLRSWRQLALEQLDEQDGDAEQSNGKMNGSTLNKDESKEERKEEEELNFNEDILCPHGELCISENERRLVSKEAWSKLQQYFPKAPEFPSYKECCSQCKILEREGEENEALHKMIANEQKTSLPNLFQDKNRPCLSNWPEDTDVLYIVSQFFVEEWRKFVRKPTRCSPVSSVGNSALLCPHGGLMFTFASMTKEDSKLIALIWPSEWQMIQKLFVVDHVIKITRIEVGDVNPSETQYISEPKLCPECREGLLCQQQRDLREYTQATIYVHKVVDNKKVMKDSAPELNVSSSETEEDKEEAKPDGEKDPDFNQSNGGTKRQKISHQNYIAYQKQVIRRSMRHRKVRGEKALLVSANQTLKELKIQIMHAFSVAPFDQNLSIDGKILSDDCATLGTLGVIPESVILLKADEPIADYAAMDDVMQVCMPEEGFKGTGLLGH
Outline: as §1

[5] = biological target: T4, USP5 (UniProt P45974)
T4 sequence (whole entry): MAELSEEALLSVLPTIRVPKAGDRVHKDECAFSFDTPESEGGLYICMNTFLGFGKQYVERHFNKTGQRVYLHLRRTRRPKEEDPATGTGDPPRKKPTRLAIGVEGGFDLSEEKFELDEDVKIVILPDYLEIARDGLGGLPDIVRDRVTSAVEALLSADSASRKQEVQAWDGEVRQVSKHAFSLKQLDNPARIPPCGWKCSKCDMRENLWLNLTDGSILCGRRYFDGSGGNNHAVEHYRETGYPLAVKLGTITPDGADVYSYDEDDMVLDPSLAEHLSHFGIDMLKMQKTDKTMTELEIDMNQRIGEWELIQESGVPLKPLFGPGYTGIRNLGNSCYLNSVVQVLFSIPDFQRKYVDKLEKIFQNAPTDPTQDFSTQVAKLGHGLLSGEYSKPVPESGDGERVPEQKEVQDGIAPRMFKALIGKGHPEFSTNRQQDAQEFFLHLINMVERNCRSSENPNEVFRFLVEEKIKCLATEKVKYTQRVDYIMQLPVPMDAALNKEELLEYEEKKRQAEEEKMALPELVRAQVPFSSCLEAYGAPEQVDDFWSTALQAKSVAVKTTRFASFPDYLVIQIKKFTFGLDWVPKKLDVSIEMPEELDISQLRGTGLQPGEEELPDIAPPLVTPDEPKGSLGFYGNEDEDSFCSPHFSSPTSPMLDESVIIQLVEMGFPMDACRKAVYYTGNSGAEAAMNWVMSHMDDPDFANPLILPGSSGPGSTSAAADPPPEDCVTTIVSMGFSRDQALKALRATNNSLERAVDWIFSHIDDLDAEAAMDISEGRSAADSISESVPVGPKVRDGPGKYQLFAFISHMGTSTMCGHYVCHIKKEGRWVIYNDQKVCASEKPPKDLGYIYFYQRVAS
Outline: as §1

[6] = biological target: USP54 (UniProt Q70EL1)
Sequence of USP54 (Q70EL1 whole entry): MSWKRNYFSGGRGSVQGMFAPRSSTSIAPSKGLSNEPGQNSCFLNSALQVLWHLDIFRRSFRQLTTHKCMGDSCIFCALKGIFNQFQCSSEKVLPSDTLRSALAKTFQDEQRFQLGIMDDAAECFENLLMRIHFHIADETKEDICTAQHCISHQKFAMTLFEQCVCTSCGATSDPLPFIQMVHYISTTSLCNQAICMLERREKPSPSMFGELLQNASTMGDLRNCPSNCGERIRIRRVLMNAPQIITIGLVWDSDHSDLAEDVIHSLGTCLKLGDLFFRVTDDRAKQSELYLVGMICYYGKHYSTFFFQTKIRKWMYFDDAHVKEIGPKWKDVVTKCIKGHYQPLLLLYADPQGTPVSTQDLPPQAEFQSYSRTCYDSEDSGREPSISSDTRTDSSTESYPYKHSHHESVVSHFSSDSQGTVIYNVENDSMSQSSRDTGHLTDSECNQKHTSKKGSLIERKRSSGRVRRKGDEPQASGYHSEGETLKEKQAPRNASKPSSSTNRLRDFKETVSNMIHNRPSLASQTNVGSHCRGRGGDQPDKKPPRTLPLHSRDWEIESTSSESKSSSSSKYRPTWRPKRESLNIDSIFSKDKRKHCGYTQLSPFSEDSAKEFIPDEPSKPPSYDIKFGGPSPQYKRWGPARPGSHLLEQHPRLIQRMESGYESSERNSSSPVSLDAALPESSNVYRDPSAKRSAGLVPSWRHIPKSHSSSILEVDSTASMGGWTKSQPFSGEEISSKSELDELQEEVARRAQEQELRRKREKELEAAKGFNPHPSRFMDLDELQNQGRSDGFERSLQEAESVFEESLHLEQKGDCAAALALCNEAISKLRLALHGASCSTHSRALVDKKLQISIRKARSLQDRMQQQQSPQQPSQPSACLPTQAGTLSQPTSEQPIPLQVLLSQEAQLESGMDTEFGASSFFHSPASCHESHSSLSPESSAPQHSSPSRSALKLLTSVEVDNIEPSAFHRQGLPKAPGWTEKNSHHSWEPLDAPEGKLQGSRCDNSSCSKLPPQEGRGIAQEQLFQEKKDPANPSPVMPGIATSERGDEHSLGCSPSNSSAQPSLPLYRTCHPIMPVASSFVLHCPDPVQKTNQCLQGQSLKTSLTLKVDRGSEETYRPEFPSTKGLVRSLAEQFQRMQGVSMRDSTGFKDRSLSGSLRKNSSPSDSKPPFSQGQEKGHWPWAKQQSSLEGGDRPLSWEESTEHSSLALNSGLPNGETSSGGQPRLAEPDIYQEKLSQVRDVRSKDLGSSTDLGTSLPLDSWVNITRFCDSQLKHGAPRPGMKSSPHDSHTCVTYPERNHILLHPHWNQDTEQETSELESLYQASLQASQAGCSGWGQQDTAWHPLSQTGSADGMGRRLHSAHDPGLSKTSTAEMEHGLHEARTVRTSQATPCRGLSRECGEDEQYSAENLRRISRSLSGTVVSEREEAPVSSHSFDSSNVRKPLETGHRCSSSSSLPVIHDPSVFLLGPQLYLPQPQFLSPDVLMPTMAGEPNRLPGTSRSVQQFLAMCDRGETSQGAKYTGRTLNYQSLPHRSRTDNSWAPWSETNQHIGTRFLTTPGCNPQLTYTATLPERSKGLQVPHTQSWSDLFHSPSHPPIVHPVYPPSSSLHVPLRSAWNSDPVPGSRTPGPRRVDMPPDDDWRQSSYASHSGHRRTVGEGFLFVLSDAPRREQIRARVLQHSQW
Outline: as §1

[7] = biological target: USP7 (UniProt Q93009)
Outline: as §1

[8] = biological target: T5, USP8 (UniProt P40818)
T5 sequence (whole entry): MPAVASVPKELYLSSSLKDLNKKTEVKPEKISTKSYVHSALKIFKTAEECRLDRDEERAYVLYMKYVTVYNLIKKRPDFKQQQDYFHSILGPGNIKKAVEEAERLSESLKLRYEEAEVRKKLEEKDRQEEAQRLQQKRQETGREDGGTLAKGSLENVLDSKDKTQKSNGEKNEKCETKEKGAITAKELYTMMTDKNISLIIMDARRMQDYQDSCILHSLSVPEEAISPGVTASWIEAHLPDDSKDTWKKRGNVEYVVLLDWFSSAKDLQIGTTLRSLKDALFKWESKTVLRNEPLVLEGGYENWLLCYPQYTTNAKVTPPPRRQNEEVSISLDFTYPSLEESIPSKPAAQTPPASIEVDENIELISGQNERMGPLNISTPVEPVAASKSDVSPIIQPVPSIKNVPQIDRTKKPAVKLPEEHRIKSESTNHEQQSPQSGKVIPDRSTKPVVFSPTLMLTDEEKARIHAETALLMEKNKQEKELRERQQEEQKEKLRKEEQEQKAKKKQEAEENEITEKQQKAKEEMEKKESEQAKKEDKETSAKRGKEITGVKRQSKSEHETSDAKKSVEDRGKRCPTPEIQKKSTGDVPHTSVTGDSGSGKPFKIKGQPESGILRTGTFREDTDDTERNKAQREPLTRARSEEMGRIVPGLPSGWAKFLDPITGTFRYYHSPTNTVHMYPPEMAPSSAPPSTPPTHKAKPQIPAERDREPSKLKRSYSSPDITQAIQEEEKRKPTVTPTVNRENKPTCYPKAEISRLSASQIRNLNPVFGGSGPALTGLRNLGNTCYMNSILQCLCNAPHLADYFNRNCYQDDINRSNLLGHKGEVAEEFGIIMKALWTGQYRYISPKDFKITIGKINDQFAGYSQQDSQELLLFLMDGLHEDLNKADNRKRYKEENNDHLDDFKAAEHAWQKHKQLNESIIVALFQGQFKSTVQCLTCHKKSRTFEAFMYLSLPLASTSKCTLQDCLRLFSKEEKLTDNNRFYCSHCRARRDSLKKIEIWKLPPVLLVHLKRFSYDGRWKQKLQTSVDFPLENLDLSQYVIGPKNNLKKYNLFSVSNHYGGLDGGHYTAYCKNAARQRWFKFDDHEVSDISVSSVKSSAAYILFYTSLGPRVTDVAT
Outline: as §1

[9] = biological target: USP9X (UniProt Q93008)
Sequence of USP9X (Q93008 whole entry): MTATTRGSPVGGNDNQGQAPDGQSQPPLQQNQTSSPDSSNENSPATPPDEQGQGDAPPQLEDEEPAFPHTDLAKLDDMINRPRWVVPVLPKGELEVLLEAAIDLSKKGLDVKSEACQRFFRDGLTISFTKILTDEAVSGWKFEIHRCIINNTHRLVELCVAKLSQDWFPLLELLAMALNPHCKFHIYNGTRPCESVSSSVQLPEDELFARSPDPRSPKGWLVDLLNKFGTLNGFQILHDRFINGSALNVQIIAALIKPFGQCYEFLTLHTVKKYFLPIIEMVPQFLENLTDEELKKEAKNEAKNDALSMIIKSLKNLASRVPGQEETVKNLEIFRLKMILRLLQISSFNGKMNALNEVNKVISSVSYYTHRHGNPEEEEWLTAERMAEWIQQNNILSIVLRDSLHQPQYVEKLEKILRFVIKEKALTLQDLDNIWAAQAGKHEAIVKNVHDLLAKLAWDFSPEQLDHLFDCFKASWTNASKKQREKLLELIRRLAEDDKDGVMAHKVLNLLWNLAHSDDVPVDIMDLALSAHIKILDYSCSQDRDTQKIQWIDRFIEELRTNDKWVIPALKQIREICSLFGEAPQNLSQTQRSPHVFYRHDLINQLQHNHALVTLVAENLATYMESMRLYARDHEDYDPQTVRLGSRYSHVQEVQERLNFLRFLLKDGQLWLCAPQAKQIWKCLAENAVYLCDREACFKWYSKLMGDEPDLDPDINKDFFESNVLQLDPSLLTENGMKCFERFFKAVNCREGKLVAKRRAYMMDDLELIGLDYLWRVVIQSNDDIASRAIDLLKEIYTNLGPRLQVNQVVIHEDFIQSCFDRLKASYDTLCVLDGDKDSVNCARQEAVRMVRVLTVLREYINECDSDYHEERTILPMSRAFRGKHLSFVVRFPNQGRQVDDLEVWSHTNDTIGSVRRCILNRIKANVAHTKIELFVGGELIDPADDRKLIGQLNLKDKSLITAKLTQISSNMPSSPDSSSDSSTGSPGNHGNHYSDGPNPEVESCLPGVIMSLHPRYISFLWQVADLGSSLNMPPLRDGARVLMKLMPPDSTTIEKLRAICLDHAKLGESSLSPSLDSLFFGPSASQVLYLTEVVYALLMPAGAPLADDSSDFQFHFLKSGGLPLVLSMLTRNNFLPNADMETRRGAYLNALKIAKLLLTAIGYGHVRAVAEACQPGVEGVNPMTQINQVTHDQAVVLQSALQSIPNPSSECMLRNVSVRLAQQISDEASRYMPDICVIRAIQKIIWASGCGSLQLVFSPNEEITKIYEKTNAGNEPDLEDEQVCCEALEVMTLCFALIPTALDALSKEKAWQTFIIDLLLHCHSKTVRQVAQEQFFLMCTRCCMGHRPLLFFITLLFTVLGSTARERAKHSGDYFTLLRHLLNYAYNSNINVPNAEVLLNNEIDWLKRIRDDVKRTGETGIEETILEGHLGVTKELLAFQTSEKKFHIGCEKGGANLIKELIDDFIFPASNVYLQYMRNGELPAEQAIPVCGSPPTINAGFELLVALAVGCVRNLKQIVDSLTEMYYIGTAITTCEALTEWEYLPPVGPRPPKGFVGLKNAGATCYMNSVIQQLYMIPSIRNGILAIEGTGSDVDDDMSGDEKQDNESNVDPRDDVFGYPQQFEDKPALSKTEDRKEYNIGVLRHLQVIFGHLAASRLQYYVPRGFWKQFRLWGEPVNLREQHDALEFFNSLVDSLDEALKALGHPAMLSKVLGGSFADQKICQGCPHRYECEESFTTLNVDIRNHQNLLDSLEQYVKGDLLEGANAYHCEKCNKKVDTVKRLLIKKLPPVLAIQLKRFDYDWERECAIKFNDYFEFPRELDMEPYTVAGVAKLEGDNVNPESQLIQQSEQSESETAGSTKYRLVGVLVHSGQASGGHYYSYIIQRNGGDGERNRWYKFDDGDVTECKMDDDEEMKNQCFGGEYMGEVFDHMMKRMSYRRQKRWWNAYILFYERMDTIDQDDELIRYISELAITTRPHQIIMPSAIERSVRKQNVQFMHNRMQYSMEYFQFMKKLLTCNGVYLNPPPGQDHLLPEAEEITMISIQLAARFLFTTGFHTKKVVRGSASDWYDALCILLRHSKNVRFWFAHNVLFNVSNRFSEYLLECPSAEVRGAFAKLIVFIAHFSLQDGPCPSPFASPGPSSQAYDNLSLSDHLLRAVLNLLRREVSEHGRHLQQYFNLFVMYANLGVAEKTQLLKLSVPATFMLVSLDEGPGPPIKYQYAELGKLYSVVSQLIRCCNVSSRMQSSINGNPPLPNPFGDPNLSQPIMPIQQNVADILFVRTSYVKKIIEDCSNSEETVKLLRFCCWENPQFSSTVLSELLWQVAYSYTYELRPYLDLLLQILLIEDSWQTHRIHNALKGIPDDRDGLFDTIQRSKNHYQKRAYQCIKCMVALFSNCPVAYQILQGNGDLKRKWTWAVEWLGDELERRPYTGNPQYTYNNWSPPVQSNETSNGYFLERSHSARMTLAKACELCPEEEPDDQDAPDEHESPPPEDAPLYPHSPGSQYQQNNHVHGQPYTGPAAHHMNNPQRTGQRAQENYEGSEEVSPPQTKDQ
Outline: as §1

[10] = biological target: UniProt O00487
Sequence of UniProt O00487 (O00487 whole entry): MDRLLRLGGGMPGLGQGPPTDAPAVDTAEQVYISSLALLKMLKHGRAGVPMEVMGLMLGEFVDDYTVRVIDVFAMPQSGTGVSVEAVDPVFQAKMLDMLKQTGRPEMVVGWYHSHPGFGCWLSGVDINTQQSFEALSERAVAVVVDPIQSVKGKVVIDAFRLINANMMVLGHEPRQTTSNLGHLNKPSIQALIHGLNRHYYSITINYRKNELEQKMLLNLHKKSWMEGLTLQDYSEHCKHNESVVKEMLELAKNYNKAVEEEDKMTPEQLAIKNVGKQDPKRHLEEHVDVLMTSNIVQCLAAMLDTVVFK
Outline: as §1

Measured: log2 ratio of Biotin-Ahx-Ub-VS probe labelling

Cl.O=C(CCl)NCc1cc2c(nc1O)CCCC2
active: [3] -1.45
inactive: [1] -0.448 | [2] 0.127 | [4] -0.169 | [5] 0.0226 | [6] 0.773 | [7] -0.155 | [8] -0.3 | [9] -0.309 | [10] -0.0291

— the supplement of paper PMC11732987, “Enantioselective OTUD7B fragment discovery through chemoproteomics screening and high-throughput optimisation” (Communications Chemistry, 2025)
